This is part of a sample that, as a whole, favours compounds with a hit. Of some 83,000 tested, about 20% had one in any assay.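 Note: values are percent growth. 100 is the growth of untreated cells, values between 100 and 0 indicate rising inhibition; between -100 and 0 indicates cell death.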 Unmarked numbers belong to inactive results. Calls of active or inactive are those of the source.

The assay has as its system PC-3 prostate. Kind of assay: NCI-60 one-dose screen, 48 h (100 = growth as untreated, 0 = no growth, -100 = all killed). Conditions: 10 µM unless noted. As to the method:
Growth inhibition of the PC-3 human tumor cell line is measured as a screen for anti-cancer activity. Cells are grown in 96 well plates and exposed to the test compound for 48 hours. Compounds are tested at a single concentration, which is 10^-5 M for most compounds. The reported endpoint is percent growth (GI% or GIPRCNT), where numbers from 0 - 100% represent growth inhibition, and numbers from -100% - 0 represent cell death. For example, a value of 40 represents 60% growth inhibition. A value of 0 means no net growth occurred over the course of the experiment. A value of -40 indicates 40% of cells at the beginning of the experiment died by the end of the experiment. A value of -100 means all cells are dead at the end of the experiment.
NCI-60 Human Tumor Cell Lines Screen was performed using the standard one-dose NCI protocol, which is described in more detail at https://dtp.cancer.gov/discovery_development/nci-60/default.htm.
Compounds with GIPRCNT values below 10 were considered active. Activity score was based on GIPRCNT using the following formula: […]
Score is 0 for GIPRCNT values of 100 or above, 50 for GIPRCNT values of 0, and 100 for GIPRCNT values of -100.
For `CSc1nnc(-c2cnn3c2NC(c2ccccc2)C3)n1-c1ccc(C(F)(F)F)cc1` (stereo not given), the growth is 46.3%. On to `O=C(O)c1[nH]c(=O)[nH]c(=O)c1[N+](=O)[O-]`, for which the growth was 96.7%. As to `O=C(O)[C@@H]1c2ccccc2-c2ccccc2[C@H]1C(=O)O`, the growth is 90.9%. Consider `Cc1ccc(NC(=S)NNC(=S)NNc2ccccc2)cc1C`, for which the growth was 55.7%. As for `O=C1/C(=C/c2ccccc2Br)COc2ccc(O)c(O)c21`, the growth is 15.6%.

With `O=C(Cn1cc(CN2C(=O)c3ccccc3S2(=O)=O)nn1)Nc1nc2ccccc2s1`, the growth is 93.2%. Consider `Cc1cc(N)c2cc(NC(=O)/C=C\c3ccccc3Cl)ccc2n1`, for which the growth is -91.5% (active). Regarding `CCn1cc(C(=O)N/N=C/c2cccs2)c(=O)c2cc(F)c(N3CCNC(C)C3)c(F)c21` (stereo not given), the growth was 76.3%. With `CN1CCN(Cc2ccc(NC(=O)c3cncc(C#Cc4cnc(N)c5ccccc45)c3)cc2C(F)(F)F)CC1`, the growth is -53.1% (active). Turning to `COc1ccc(/C(C)=C(/c2ccc(OCCCN(C)C)cc2)c2ccc(OC(=O)Cc3ccccc3)cc2)cc1`, the growth was 71.9%. `CCNc1cc(-c2cccc(OC(F)(F)F)c2)nc2ccc(N3CCCC3)cc12`: the growth is 15.1%. With `COc1ccc2cc(-c3ccc(NC(C)=O)c(=O)o3)ccc2c1`, the growth is 89.1%.

On to `CS(=O)(=O)C1=CN(CCO)C(=O)N2CCCN=C12`, for which the growth is 98.8%. Turning to `COc1ccc(C/C(C)=C(/c2ccc(OCCN3CCCCC3)cc2)c2ccc(OC(=O)NCc3ccccc3)cc2)cc1`, the growth was -95.9% (active). Turning to `CN1CCN(C(=O)OCc2ccc3c(Cl)cc(Cl)c(O)c3n2)CC1`, the growth was 44.1%. For `OCCOCCN(Cc1ccccn1)Cc1cc(I)cc(I)c1O` the value was 75.5%; for `O=C(CCC(=O)N/N=C/c1ccccc1O)N/N=C/c1ccccc1O`, 31.1%; for `CCN1CC(=O)N(/N=C2\C(=O)Nc3ccccc32)C1=S`, 92%. As for `N#CC1=C(N)Oc2c(sc3c(Br)cccc23)C1c1ccc(F)cc1` (stereo not given), the growth is 23.6%.

On to `CCN1CCN(c2cc(C(=O)Nc3nc(-c4cc(OC)c(OC)c(OC)c4)cs3)cc(C(F)(F)F)c2)CC1`, for which the growth is 57.1%. As for `CO/N=C(/C)c1ccc(NC(=O)CSc2nnc(-c3ccncc3)n2-c2ccccc2)cc1`, the growth is 49.9%. For `COc1ccc(CC(C#N)c2cc3ccccc3[nH]2)cc1` (stereo not given), the growth was 75.6%. With `CN1C(=O)/C(=C/c2ccc(C(=O)Nc3ncc(Cc4ccc(Cl)cc4)s3)cc2)SC1=S`, the growth was 55.1%. With `C1=C(N2CCCC2)CCC1`, the growth is 77.8%. With `O=C(CI)NC1Oc2ccccc2-c2oc(=O)c(-c3ccccc3)cc21` (stereo not given), the growth is -72.8% (active).

For `CC1(C)CC[C@]2(C(=O)O)CC[C@]3(C)C(=CC[C@@H]4[C@@]5(C)C/C(=C/O)C(=O)C(C)(C)[C@@H]5CC[C@]43C)[C@@H]2C1`, the growth was 31.4%. As for `CCOC(=O)C#Cc1c(C(=O)OCC)nnn1[C@@H]1O[C@H](CO)[C@H]2OC3(CCCCC3)O[C@H]21`, the growth was 86.7%.

With `C/C(=N\NC(=O)c1ccccc1O)c1cccc(/C(C)=N/NC(=O)c2ccccc2O)n1`, the growth was 48%.

Consider `CN(C)CCNc1nc2c3cc(Cl)ccc3nn2c2ccccc12`, for which the growth is 46.8%. Regarding `Cc1cc(Cl)ccc1Nc1nc(C(F)(F)F)ccc1C(=O)N/N=C/c1ccc([N+](=O)[O-])cc1`, the growth is -43.7% (active).

In the case of `O=C(Nn1c2c(sc1=NCc1ccccc1)C(=O)c1ccccc1C2=O)c1cc2ccc1CCc1ccc(cc1)CC2`, the growth was 57.8%. Turning to `Brc1ccc2[nH]cc(-c3nonc3-c3c[nH]c4ccccc34)c2c1`, the growth is 35.2%. With `CC(C)N1CN2C(=S)NC3C2N(C1)C(=S)N3C` (stereo not given), the growth is 98%. Take `C=C1C(=O)O[C@H]2[C@H]1CC/C(COC(=O)NCc1cc[nH]c1)=C\CC[C@@]1(C)O[C@@H]21`: the growth is 51.7%. For `O=C1c2cccnc2C(=O)c2c1c(C(=O)NCCn1ccnc1)c1ccccn21`, the growth is 8.68% (active). As to `OCc1cccc(-c2ccc3ncc(-c4nc(NC5CC5)ncc4F)n3c2)c1`, the growth is -10.3% (active). Turning to `O=c1c2cc(-c3ccccc3)sc2nc2sc(-c3ccccc3)nn12`, the growth is 95.1%. For `CCCCCOc1ccc(C(=O)/C(Br)=C/C(=O)O)cc1`, the growth was 99.6%.

`Cc1cccc2c1NC(=O)C2(c1ccc(O)cc1)c1ccc(O)cc1`: the growth was 38.9%. Take `COc1ccc(C(=O)C2C(c3ccc(OC)cc3)CN(C)C23C(=O)Nc2ccccc23)cc1` (stereo not given): the growth is 75.3%.
